Consider ten compounds from ChEMBL document CHEMBL3988442, “University of Dundee, Small-Polar-MMV Screening Library” (2021).

Common to all, as to parameters: scale not given: direction of the effect not stated beside the values
The target in assay [1] is Protein translocase subunit SecA (Escherichia coli (strain K12)) (UniProt P10408). The assay is described as follows: Assay to Identify E. coli SecA ATPase Inhibitors. In kind it is functional. To be noted: 30 µM.
The target of assay [2] is T1, Ubiquitin-activating enzyme e1, putative (Leishmania donovani (strain BPK282A1)) (UniProt E9BSI1).
T1 sequence (whole entry): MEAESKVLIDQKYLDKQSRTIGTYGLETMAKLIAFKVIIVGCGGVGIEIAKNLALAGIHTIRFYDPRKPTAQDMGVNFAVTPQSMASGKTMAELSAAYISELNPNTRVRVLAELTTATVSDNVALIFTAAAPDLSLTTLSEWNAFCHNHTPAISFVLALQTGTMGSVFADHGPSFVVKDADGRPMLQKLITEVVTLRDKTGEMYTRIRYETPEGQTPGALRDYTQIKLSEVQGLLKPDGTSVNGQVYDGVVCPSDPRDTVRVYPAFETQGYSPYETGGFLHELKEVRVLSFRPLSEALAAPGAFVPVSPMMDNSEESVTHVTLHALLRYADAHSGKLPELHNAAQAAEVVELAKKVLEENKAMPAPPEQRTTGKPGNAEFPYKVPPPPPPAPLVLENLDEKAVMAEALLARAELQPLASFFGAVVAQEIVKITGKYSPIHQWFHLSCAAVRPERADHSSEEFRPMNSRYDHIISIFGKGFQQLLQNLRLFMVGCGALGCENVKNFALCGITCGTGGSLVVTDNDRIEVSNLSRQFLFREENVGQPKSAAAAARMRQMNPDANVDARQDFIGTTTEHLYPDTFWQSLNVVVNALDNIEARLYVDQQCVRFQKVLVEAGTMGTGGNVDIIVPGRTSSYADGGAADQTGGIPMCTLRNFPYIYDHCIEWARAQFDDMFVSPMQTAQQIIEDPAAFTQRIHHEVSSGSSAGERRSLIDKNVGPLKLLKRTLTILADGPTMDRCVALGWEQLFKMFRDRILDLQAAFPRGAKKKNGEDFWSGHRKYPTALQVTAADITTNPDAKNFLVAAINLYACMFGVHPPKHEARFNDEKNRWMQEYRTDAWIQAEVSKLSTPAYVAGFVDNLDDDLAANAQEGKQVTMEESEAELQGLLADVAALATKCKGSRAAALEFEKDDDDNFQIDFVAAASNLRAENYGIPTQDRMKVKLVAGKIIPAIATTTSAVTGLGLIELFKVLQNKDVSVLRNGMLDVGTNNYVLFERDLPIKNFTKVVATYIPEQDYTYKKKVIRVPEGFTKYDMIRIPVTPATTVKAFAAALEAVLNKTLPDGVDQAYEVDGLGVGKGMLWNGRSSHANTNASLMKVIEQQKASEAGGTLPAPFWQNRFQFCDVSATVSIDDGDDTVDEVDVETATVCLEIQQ
The experiment in a line: Leishmania donovani Ubiquitin Activating Enzyme (LdE1). Type of assay: functional. To be noted: 30 µM.

Assay [3] has as its target AMP-activated protein kinase, AMPK (Homo sapiens) (UniProt P54646+O43741+P54619+Q9UGJ0+Q9Y478+Q13131+Q9UGI9). The assay is described as follows: AMP-dependent Kinase enzyme assay. An in vitro enzyme assay that detects ADP turnover that is directly proportional to AMPK activity. This uses naive AMPK that is activated during the assay with MK-8722. Type of assay: functional. As to conditions: 30 µM.

In assay [4] the target is Sialic acid-binding Ig-like lectin 9 (Homo sapiens) (UniProt Q9Y336). The experiment in a line: Hs-Siglec9 ALPHAscreen SOP 20170721. To be noted: 10 µM. Background: Bead proximity is the source of the signal in Alpha formats.
Assay [5] relates to Trypanosoma cruzi. The experiment in a line: Trypanosoma cruzi phosphomannomutase and mannose-1-phosphate guanylyltransferase assay. In kind it is functional. To be noted: 10 µM.
The target of assay [6] is T2, Arginase-2, mitochondrial (Homo sapiens) (UniProt P78540).
T2 sequence (whole entry): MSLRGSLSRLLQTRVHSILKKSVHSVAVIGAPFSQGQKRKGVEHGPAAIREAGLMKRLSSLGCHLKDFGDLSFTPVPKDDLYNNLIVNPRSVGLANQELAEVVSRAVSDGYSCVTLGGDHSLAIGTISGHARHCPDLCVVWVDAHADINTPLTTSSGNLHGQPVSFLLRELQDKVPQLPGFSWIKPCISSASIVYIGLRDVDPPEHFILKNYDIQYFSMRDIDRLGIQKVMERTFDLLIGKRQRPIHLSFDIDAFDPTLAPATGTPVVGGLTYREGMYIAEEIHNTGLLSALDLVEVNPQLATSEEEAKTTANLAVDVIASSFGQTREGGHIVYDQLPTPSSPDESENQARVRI
The experiment in a line: in vitro enzyme assay to detect the production of urea directly proportional to the activity of Arginase II. Further: in the data most compounds retested in dose-response had high values. Type of assay: functional. To be noted: 33.3 µM.

Assay [7] addresses T3, Proteasome subunit beta (Trypanosoma cruzi) (UniProt O96673).
T3 sequence (whole entry): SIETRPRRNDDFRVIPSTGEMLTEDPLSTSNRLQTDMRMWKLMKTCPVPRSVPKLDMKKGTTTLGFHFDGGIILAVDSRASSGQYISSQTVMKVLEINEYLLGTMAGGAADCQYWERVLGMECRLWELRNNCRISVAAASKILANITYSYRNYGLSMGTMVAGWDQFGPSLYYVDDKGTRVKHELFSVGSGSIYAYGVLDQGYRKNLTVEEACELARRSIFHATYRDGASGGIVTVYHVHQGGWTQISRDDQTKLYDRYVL
The assay is described as follows: Trypanosoma cruzi proteasome chymotrypsin-like activity (TcProtChymo) assay. Further: in the data most compounds retested in dose-response had high values. In kind it is functional. As to conditions: 9.37 µM.

The species named for assay [8] is Homo sapiens. The experiment in a line: To identify inhibition of the IFN signalling (Jak-Stat) pathway via expression of an eGFP reporter gene under the control of an IFN-stimulated response element (ISRE) containing MxA promoter. In kind it is functional. To be noted: 30 µM. (In a reporter assay the amount or activity of a reporter protein is the signal.)
Assay [9] deals with T4, Tyrosyl-tRNA synthetase, putative (Trypanosoma cruzi (strain CL Brener)) (UniProt Q4DSP6).
T4 sequence (whole entry): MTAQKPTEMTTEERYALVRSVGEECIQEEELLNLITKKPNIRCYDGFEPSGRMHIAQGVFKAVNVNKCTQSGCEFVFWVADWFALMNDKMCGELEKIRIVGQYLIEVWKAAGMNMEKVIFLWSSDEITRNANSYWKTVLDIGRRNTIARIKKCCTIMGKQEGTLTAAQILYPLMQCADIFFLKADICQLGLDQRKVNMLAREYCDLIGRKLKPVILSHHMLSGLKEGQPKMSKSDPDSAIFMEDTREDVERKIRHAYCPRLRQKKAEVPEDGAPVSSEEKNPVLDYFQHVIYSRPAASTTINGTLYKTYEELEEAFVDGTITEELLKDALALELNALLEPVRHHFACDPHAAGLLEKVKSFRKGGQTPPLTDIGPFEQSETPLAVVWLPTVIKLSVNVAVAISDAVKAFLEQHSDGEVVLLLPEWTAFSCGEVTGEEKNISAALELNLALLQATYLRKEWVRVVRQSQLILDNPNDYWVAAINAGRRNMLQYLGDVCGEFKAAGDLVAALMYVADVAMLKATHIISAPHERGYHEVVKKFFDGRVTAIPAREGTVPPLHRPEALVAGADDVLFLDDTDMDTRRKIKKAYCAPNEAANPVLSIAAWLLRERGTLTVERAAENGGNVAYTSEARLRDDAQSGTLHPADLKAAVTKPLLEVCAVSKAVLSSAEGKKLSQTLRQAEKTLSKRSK
The assay is described as follows: Trypanosoma cruzi tyrosyl tRNA synthetase (TcYRS) _High Tyrosine SOP. Further: in the data most compounds retested in dose-response had high values. As to conditions: 30 µM. Type of assay: functional.

Assay [10] concerns the target T4, Tyrosyl-tRNA synthetase, putative (Trypanosoma cruzi (strain CL Brener)). The assay is described as follows: Trypanosoma cruzi tyrosyl tRNA synthetase (TcYRS) SOP. In kind it is functional. To be noted: 30 µM.
For assay [11], the target named is Chromo domain-containing protein 1 (Saccharomyces cerevisiae (strain ATCC 204508 / S288c) (Baker's yeast)) (UniProt P32657). The experiment in a line: ScCHD-1 Enzyme Inhibition Assay. Further: in the data most compounds retested in dose-response had high values. To be noted: 30 µM. Type of assay: functional.

For some assays here: Measured potencies and affinities stand elsewhere.

Protein translocase subunit SecA (Escherichia coli (strain K12)), sequence (P10408 whole entry): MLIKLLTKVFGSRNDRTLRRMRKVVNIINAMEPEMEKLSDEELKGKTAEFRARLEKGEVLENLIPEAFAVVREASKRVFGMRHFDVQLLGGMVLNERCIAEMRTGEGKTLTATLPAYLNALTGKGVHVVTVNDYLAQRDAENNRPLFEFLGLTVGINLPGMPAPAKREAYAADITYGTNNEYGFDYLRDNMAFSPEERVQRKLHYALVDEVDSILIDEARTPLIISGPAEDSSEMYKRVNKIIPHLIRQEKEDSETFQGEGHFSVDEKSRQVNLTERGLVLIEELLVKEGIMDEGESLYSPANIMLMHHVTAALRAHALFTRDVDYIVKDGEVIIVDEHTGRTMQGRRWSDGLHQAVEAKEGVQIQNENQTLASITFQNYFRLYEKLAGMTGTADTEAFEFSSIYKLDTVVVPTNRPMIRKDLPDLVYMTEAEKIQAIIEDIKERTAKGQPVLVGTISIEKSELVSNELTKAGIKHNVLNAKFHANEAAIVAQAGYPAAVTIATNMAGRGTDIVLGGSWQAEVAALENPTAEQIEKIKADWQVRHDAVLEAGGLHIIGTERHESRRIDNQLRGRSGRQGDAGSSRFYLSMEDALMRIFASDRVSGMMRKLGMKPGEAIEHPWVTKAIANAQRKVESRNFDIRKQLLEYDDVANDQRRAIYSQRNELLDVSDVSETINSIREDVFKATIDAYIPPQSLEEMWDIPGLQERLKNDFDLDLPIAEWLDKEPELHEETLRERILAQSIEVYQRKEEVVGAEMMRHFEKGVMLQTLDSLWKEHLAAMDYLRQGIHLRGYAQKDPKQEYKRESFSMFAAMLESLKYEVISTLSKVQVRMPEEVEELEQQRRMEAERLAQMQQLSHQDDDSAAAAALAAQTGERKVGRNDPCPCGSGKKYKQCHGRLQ
Chromo domain-containing protein 1 (Saccharomyces cerevisiae (strain ATCC 204508 / S288c) (Baker's yeast)), sequence (P32657 whole entry, the tested form may be a part): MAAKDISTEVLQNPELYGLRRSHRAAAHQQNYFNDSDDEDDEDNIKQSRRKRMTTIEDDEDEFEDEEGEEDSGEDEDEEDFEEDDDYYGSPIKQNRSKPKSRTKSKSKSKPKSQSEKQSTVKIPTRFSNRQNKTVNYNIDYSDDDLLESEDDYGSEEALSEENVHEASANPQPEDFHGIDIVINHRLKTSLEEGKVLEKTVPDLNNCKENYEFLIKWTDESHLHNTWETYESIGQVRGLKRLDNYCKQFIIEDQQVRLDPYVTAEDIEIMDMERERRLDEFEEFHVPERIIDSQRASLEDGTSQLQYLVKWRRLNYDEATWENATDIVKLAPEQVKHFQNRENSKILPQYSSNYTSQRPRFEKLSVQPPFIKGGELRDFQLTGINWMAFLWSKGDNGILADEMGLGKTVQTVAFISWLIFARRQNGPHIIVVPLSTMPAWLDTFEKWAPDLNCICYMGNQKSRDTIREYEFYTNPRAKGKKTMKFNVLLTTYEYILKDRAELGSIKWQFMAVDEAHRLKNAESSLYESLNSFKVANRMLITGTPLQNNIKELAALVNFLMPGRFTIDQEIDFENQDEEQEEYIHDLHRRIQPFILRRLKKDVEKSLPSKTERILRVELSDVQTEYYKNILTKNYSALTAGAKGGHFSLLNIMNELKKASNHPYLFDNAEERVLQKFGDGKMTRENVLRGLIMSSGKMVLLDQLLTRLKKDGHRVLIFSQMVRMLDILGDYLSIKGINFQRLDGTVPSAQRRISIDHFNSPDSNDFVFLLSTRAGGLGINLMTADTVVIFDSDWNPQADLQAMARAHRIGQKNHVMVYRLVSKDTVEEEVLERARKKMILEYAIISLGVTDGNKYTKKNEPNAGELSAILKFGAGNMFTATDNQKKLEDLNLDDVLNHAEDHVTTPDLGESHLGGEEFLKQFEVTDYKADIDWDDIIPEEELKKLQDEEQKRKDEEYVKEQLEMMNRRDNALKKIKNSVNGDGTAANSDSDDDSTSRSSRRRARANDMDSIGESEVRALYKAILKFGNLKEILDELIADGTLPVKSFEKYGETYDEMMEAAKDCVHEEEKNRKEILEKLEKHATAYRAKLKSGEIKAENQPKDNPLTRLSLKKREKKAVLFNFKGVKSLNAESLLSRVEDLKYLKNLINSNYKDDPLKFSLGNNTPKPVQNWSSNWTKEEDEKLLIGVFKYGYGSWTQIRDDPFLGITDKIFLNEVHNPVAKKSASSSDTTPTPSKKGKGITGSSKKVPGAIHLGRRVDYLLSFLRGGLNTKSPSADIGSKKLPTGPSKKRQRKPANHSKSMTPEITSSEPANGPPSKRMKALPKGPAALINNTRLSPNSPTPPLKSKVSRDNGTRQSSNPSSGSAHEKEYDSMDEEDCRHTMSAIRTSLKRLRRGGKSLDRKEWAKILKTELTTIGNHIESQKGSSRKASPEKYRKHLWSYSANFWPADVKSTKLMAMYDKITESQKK
Sialic acid-binding Ig-like lectin 9 (Homo sapiens), sequence (Q9Y336 whole entry): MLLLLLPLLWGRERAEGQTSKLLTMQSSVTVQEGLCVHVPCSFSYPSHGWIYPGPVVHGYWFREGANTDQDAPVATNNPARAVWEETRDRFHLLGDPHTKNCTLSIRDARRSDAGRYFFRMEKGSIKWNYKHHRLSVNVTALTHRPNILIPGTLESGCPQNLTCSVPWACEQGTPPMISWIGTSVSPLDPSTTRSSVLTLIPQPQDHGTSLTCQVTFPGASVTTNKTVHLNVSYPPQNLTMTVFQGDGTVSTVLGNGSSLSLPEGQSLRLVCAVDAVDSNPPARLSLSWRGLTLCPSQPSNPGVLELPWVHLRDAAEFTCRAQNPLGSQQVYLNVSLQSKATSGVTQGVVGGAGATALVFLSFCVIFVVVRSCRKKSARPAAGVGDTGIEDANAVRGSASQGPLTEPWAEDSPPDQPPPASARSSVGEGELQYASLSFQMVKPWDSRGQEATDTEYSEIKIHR

Consider `CCc1n[nH]c(C2CN(CC(=O)NCCc3ccsc3)CCO2)n1` (stereo not given), for which the Percent Effect in assay [1] is -2.71%; in [2], 5.48%; in assay [3], -4.4%; in [4] it was 11.2%; in assay [5], 5.09%; in assay [6], 4.09%. Moreover, the Percent Effect was 1.42% in assay [7]; 4.97% in [8]; 1.07% in assay [9]; 5% in assay [10]; -5.13% in assay [11].
As for `Cc1ncc2c(n1)CN(Cc1nnc(Cc3ccccc3)o1)CC2`, the Percent Effect in assay [1] is -2.29%; in assay [2] it was 24.3%; in [3] it was -11.8%; in assay [4], 1.92%; in assay [5], 5.66%; in assay [6], 4.99%. Besides, the Percent Effect in [7] was 13.8%; in [8] it was -0.54%; in assay [9] it was 29.7%; in [10], 28.1%; in assay [11], -9.78%.
`CC(=O)N1CCC(Cc2cnc(-c3c(C)nn(C)c3C)cn2)C1` (stereo not given): the Percent Effect in assay [1] is -3.33%; in assay [2], 0%; in [3], 8.59%; in assay [4], 5.11%; in assay [5] it was 5.71%; in assay [6], -8.62%. For the same compound, the Percent Effect in [7] was 2.2%; in [8], -21.9%; in [9], 4.25%; in assay [10], 6.41%; in assay [11] it was -1.12%.
In the case of `CC(C)c1ncc(CN2CCCC(CO)C2)cn1` (stereo not given), the Percent Effect in [1] was -1.56%; in assay [2], 1.35%; in assay [3], 11.1%; in [4], 9.9%; in assay [5] it was -6.32%; in assay [6], 1.16%. Besides, the Percent Effect in [7] is 3.59%; in assay [8], -1.15%; in assay [9] it was 1.07%; in [10], 1.3%; in assay [11] it was -0.548%.
As to `Cc1ccc2c(ccn2CCC(=O)N2CCC(C(N)=O)CC2)c1`, the Percent Effect in [1] was -2.26%; in assay [2] it was 6.67%; in [3], 6.01%; in assay [4] it was 7.91%; in assay [5], -0.393%; in [6], -12.2%. The Percent Effect in assay [7] was 16.6%; in assay [8] it was -3.73%; in assay [9] it was 5.29%; in assay [10] it was 7.69%; in assay [11], -3.32%.
On to `COc1ccc(CNC(=O)NC(C)Cn2cccn2)cc1O` (stereo not given), for which the Percent Effect was -1.61% in assay [1]; 5.2% in assay [2]; -4.12% in assay [3]; 3.12% in [4]; 2.64% in assay [5]; -1.47% in [6]. Further, the Percent Effect in assay [7] was 3.15%; in [8], 25.9%; in assay [9], 3.81%; in assay [10], 11.8%; in [11], -15.6%.
As for `Cn1cnc2c1C(COCC1CC1)CN(Cc1ccsc1)C2` (stereo not given), the Percent Effect was -1.29% in [1]; 13% in [2]; 3.5% in assay [3]; -4.76% in assay [4]; -1.68% in assay [5]; 7.1% in [6]. Besides, the Percent Effect was 20.2% in assay [7]; 6.71% in [8]; 6.35% in assay [9]; 11.5% in assay [10]; -6.29% in assay [11].
As for `NS(=O)(=O)CCNC(=O)C1(c2ccc(Br)cc2)CC1`, the Percent Effect in assay [1] is 2.05%; in [2], 7.79%; in assay [3], -1.42%; in [4], 6.68%; in assay [5] it was 4.23%; in [6], -13.8%. Also, the Percent Effect was 13% in assay [7]; -0.291% in assay [8]; 2.15% in assay [9]; 16.1% in assay [10]; -2.63% in assay [11].
As for `OCC1CCCN1c1cc(NCCNc2ccccn2)ncn1` (stereo not given), the Percent Effect in assay [1] is -3.44%; in assay [2], 5.48%; in [3], -4.46%; in assay [4], -5.01%; in assay [5] it was 1.18%; in [6], 3.64%. Besides, the Percent Effect is 20.4% in assay [7]; 22.1% in assay [8]; 2.15% in [9]; 10% in assay [10]; -7.12% in assay [11].
As for `CCOCC(O)CN1CCN(C(=O)c2ccccc2Cl)CC1` (stereo not given), the Percent Effect in assay [1] was -5.28%; in assay [2], 5.26%; in assay [3] it was 5.55%; in assay [4] it was 2.24%; in [5], 0%; in assay [6], 2.3%. Also, the Percent Effect in assay [7] was -3.17%; in assay [8], -0.893%; in [9] it was 1.47%; in assay [10], 7.32%; in assay [11], 4.97%.
